The text below walks through data of PubChem BioAssay (NCI).

Compounds without any hit were thinned out: in the full panel of roughly 83,000, 20% have a hit.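 Step 1: grow cells in 96-well plates. Step 2: add test compound at a single concentration. Step 3: incubate 48 h. Step 4: record percent growth.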 A number with no mark means an inactive call. Active and inactive are the calls of the source. The calls were made as follows: active = growth percent below 10; inactive = the rest.

For the assay, the system named is MDA-MB-468 breast. Nature of the assay: NCI-60 one-dose screen, 48 h (100 = growth as untreated, 0 = no growth, -100 = all killed). Particulars: 10 µM unless noted.
As to `CCCCCCOc1ccc(/C=N/Nc2cc(C)nc3ccc(Cl)cc23)cc1`, the growth was -56.7% (active).

In the case of `O=C(CCl)N1CCCc2ccccc21`, the growth was 80.9%.

Consider `O=C(COc1ccc(Cl)cc1)N1CCN(Cc2ccc3c(c2)OCO3)CC1`, for which the growth was 98.5%.

Regarding `CCC#CC[C@H](O)C/C=C1/C(=O)C=C[C@@H]1C/C=C\CCCC(=O)OC`, the growth was 12.4%.

As for `Fc1cc(Nc2ccc3c(OCCCN4CCOCC4)cccc3n2)ccc1Cl`, the growth is 28.5%.

`O=[N+]([O-])c1ccc(Cl)c(-c2cc(CCCCO)on2)c1`: the growth was 98.3%.

Take `CC(=O)OC[C@H]1OC(Sc2sc(C(=O)c3ccc(C)cc3)c(N)c2-c2nc3ccccc3s2)[C@H](OC(C)=O)[C@@H](OC(C)=O)[C@@H]1OC(C)=O` (some centres not stated): the growth is 75.4%.

Take `COc1ccc(Cn2c(Br)c3c(c2-c2cc(OC)c(OC)c(OC)c2)CCc2sc(N)nc2-3)cc1`: the growth was 16.3%.

As to `CN1CCN(Cc2ccc(NC(=O)c3cncc(C#Cc4cnc5cccnn45)c3)cc2C(F)(F)F)CC1`, the growth was 37.8%.

As for `Cc1ccc(-c2cc(-c3cccc4ccccc34)n3c(n2)nc2ccccc23)cc1`, the growth was 70.4%.

As for `COc1ccc(C(=O)c2cc3c(N)c(C(=O)Nc4ccc(C)cc4)sc3nc2C)cc1`, the growth was -16.8% (active).

As to `CN=C(NC)N/N=C(C)\C=N\NC(=NC)NC`, the growth was 121%.

`NC(=O)c1cc(I)ccc1NC(=O)COc1ccccc1`: the growth was 30.3%.

For the molecule `C=C1C(=O)O[C@H]2[C@H]1CC/C(COC(=O)NCc1ccc(Cn3c(=O)sn(CCCCl)c3=O)cc1)=C\CC[C@@]1(C)O[C@@H]21`, the growth was -52% (active).

Take `CCN(CC)CCOc1ccc(C(=O)/C=C\c2ccc(Cl)cc2Cl)cc1`: the growth was 39.8%.

With `CC(=O)Oc1ccccc1C(=O)N(Cc1ccc2c(Cl)cc(Cl)c(O)c2n1)c1ccccc1`, the growth was 40.9%.

As for `Cc1cc(=O)n(C(=O)Nc2ccccc2Cl)c2cc(O)ccc12`, the growth was 104%.

For the molecule `Cc1ccc(S(=O)(=O)NC(=O)NCCSSCCNC(=O)NS(=O)(=O)c2ccc(C)cc2)cc1`, the growth was 97.6%.

`Cc1c2cnccc2c(C)c2c1c1cc(C#N)ccc1n2C`: the growth was -46.9% (active).

Turning to `COc1ccc(-c2nn(-c3cccc(NC(=O)c4ccc5c(c4)OCCO5)c3)cc2-c2ccncc2)cc1Cl`, the growth is 26.2%.

As to `Ic1ccccc1-c1ccccc1`, the growth is 103%.

In the case of `CC12CCC3C(CCC4CC(O)CCC43C)C1C/C(=C/O)C(=O)O2` (configuration not stated), the growth was 108%.

In the case of `CC(=O)[C@H]1CC[C@H]2[C@@H]3C[C@H](C)C4=CC(=O)CC[C@]4(C)[C@H]3C(=O)C[C@]12C`, the growth was 106%.

Take `CCN(CC)CCCC(C)Nc1cnc(C(=O)Nc2ccc(Cl)c3cccnc23)cn1` (configuration not stated): the growth is -28% (active).

Turning to `CS(=O)(=O)c1ccc(-c2nc3ccccn3c2C=Nc2ccc(Cl)cc2)cc1`, the growth is 98.1%.

In the case of `CCN(CC)S(=O)(=O)c1ccc(-c2nc(C(Cl)Cl)nc3cc(-c4ccc(F)cc4)nn23)cc1`, the growth is -31.9% (active).

As for `CS(=O)(=O)c1ccc(/C(=N/NC(N)=S)c2ccc(F)cc2)cc1`, the growth is 88.2%.
